In PubChem BioAssay (Tox21):
Active and inactive are the calls of the source. Calls come from the whole dose curve; as a rule, active = well fitted cell-killing curve with a large enough effect in the repeat runs; inconclusive = weak or mixed curves, or effect the other way; inactive = flat fitted curve, though single readings scatter.

test: qHTS assay to identify small molecule HDAC inhibitors - cell viability counter screen (AID 1259365); details: HCT-116 viability, CellTiter-Glo ATP luminescence, 2 h; series mostly up to 92.4 µM; note: nearly all actives have a fitted effect of over 50% in size
Description: U.S. Tox21 Program National Center for Advancing Translational Sciences [NCATS] NIH Chemical Genomics Center [NCGC] U.S. Environmental Protection Agency [EPA] National Institutes of Environmental Health Sciences [NIEHS] National Toxicology Program [NTP] U.S. Food and Drug Administration [FDA] Tox21 Assay Overview: Histone deacetylases (HDACs) are a group of epigenetic enzymes that regulate gene expression by histone deacetylation. HDACs are capable of introducing epigenetic modifications and such aberrations contribute to the onset and progression of several human diseases, thus making HDACs a popular therapeutic target. For identifying endogenous class I/II HDAC inhibitors a homogenous, luminogenic HDAC I/II cell based assay was used to measure the relative activity of class I and II HDACs from cells. Wild type HCT-116 cells were used to screen Tox21 compound libraries for identifying class I/II HDAC inhibitors.
Tox21 Assay Protocol Summary: HCT-116 cells were dispensed at 1,500 per well in 5uL of culture medium into white solid bottom 1536-well plates (Greiner Bio-One, Monroe, NC) using a Multidrop Combi (Thermo Scientific, Waltham, MA) dispenser. The assay plates were incubated at 37 C and 5% CO2 for an overnight, and then 23nL of compounds dissolved in DMSO and positive control were transferred using a Pintool station (Wako, San Diego, CA). The assay plates were incubated at 37C and 5% CO2 for 2hr. After compound treatment, 4uL of CellTiter-Glo reagent (Promega Corporation, Madison, WI) was added to each well of the assay plates using Flying Reagent Dispenser (FRD, Aurora Discovery, San Diego, CA) and incubated the assay plates at room temperature for 30min. The luminescence signal was quantified using a ViewLux plate reader (Perkin Elmer, Shelton, CT).

Row | Compound | outcome
1 | CC(C)(Cl)Cl | inactive
2 | CCCCN(CC)C(=O)SCCC | inactive
3 | CCCCOC(=O)c1ccccc1C(=O)OCCCC | inactive
4 | Cc1cc(-c2cc(C)c(N)c(C)c2)cc(C)c1N | inactive
5 | O=c1ccc(=O)[nH][nH]1 | inactive
6 | Nc1ccc(Oc2ccc(N)cc2)cc1 | inactive
7 | CC(C)NC(=O)N1CC(=O)N(c2cc(Cl)cc(Cl)c2)C1=O | inactive
8 | Nc1ccccc1C(=O)O | inactive
9 | CCNc1nc(NC(C)(C)C)nc(SC)n1 | inactive
10 | COC(=O)c1ccccc1C(=O)OC | inactive
11 | Oc1ccccc1Cl | inactive
12 | COC(=O)c1ccccc1N | inactive
13 | CCCCCCCCCCCC#N | inactive
14 | CC(NC(C)(C)C)C(=O)c1cccc(Cl)c1 (stereo not given) | inactive
15 | OC(O)C(Cl)(Cl)Cl | inactive
16 | O=c1[nH]c2ccccc2c(=O)o1 | inactive
17 | [O-][Cl+2]([O-])O | inactive
18 | Cc1cccc([N+](=O)[O-])c1 | inactive
19 | BrCCBr | inactive
20 | O=Cc1cccc(Oc2ccccc2)c1 | inactive

Row | Compound | outcome
21 | C=C(C)CCl | inactive
22 | CCNc1nc(NC(C)C)nc(SC)n1 | inactive
23 | O=[N+]([O-])c1ccc(Oc2ccc(Cl)cc2Cl)cc1 | inactive
24 | COc1ccc2c3c1O[C@H]1[C@@H](O)C=C[C@H]4[C@@H](C2)N(C)CC[C@@]341 | inactive
25 | c1ccc(OP(Oc2ccccc2)Oc2ccccc2)cc1 | inactive
26 | CON(C)C(=O)Nc1ccc(Cl)c(Cl)c1 | inactive
27 | COCCl | inactive
28 | O=c1[nH]c(=O)[nH]c(=O)[nH]1 | inactive
29 | NCC(O)c1ccc(O)cc1 (stereo not given) | inactive
30 | C1CN2CCN1CC2 | inactive
31 | CCOC(=O)c1ccccc1C(=O)OCC | inactive
32 | CCCN(CCC)c1c([N+](=O)[O-])cc(C(F)(F)F)cc1[N+](=O)[O-] | inactive
33 | CCOP(=S)(OCC)Oc1cnc2ccccc2n1 | inactive
34 | CC(Oc1ccc(Cl)cc1Cl)C(=O)O (stereo not given) | inactive
35 | COP(N)(=O)SC (stereo not given) | inactive
36 | CN(N=O)c1ccccc1 | inactive
37 | CCC(C)(CC)c1cc(NC(=O)c2c(OC)cccc2OC)on1 | inactive
38 | CNC(=O)Oc1ccccc1OC(C)C | inactive
39 | Cc1ccc(N)cc1N | inactive
40 | CC(C)(C)C(O)(CCc1ccc(Cl)cc1)Cn1cncn1 (stereo not given) | inactive
